Experiment [1] is described as follows: NCI Yeast Anticancer Drug Screen. Data for the rad50 strain (AID 155).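 Also: 0% = growth of vehicle-only cultures of the same strain.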 To be noted: S. cerevisiae rad50 strain growth inhibition; at 50.0 µM; stronger effect = higher value. A digest of the protocol:
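DNA repair mutant yeast, compound exposure, growth read-out; inhibition is taken relative to vehicle.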

Experiment [2] can be described thus: NCI Yeast Anticancer Drug Screen. Data for the mec2-1 strain (AID 157). To be noted: S. cerevisiae mec2-1 strain, at 50.0 µM, stronger effect = higher value. A digest of the protocol:
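Cells of the genetically defined mec2-1 yeast strain are incubated with test compound. Inhibition of growth is calculated against vehicle-treated controls.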

Experiment [3] can be described thus: NCI Yeast Anticancer Drug Screen. Data for the sgs1 mgt1 strain (AID 161).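 Also: 0% = growth of cultures given vehicle only.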 As to conditions: S. cerevisiae sgs1 mgt1 strain, at 50.0 µM, stronger effect = higher value. An outline of the steps:
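Mutant yeast exposed to compound; growth scored against vehicle-only wells.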

A short description of experiment [4]: NCI Yeast Anticancer Drug Screen. Data for the cln2 rad14 strain (AID 165).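 Also: 0% = growth equal to vehicle treated cultures.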 To be noted: S. cerevisiae cln2 rad14 strain, at 50.0 µM, stronger effect = higher value. An outline of the steps: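 The screen exposed genetically defined yeast (cln2 rad14) to test compounds and scored growth inhibition relative to vehicle-treated controls.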
Experiment [5] can be described thus: NCI Yeast Anticancer Drug Screen. Data for the bub3 strain (AID 167). As to conditions: S. cerevisiae bub3 mutant strain, at 50.0 µM, stronger effect = higher value. An outline of the steps: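 In this screen, a yeast mutant lacking normal mitotic checkpoint function is challenged with compound. Relative growth versus vehicle gives the inhibition value.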
A short description of experiment [6]: NCI Yeast Anticancer Drug Screen. Data for the mlh1 rad18 strain (AID 175). As to conditions: S. cerevisiae mlh1 rad18 strain growth inhibition; at 50.0 µM; stronger effect = higher value. A digest of the protocol: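 Compound-treated yeast growth, normalised to vehicle controls. Strain bears defined DNA repair mutations.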

Compounds without any hit were thinned out: in the full panel of roughly 79,000, 15% have a hit. A number with no mark means an inactive call. The source made the active and inactive calls. Rule as the data show it: active = growth inhibition above about 70%; inactive = the rest.

Regarding `COc1ccc(C2OC23CC(C)(C)c2ccccc2C3=O)cc1` (stereo unspecified), the growth inhibition was -3.8% in experiment [1]; 1.65% in experiment [2]; -0.05% in experiment [3]; -11% in experiment [4]; 16.3% in experiment [5]; -1.1% in experiment [6].
For `COc1cc(C(=O)OCCOC(=O)c2ccc(O)c(OC)c2)ccc1O`, the growth inhibition in experiment [1] was 45.4%; in experiment [2], 13.8%; in experiment [3], 25.4%; in experiment [4], -25.5%; in experiment [5] it was 51.7%; in experiment [6] it was 40.5%.
Turning to `O=[N+]([O-])c1ccccc1N=N/C(Cc1ccccc1)=N\Nc1ccccc1`, the growth inhibition in experiment [1] is 10.8%; in experiment [2], 19.9%; in experiment [3] it was -8.25%; in experiment [4], 11.6%; in experiment [5], -12.6%; in experiment [6] it was -17.8%.
As for `CN1NC(c2ccccc2)NN(C)C1=S`, the growth inhibition was -19.8% in experiment [1]; -25.6% in experiment [2]; -12% in experiment [3]; -16.6% in experiment [4]; -4.45% in experiment [5]; 3.05% in experiment [6].
With `CCOC(=O)C1C(=O)CC(=O)C(C(=O)OCC)C1C1CC=CCC1` (stereo unspecified), the growth inhibition in experiment [1] is 51%; in experiment [2], 69.5%; in experiment [3] it was 78.5% (active); in experiment [4] it was 38.7%; in experiment [5], 70.7% (active); in experiment [6], 78.5% (active).
For `NC1CC(=O)c2c(Cl)sc(Cl)c21` (stereo unspecified), the growth inhibition was 51.4% in experiment [1]; 35.7% in experiment [2]; 60.5% in experiment [3]; 41.6% in experiment [4]; 27.6% in experiment [5]; 1.15% in experiment [6].
`NC(=O)/C(N=Nc1ccccc1)=N\Nc1ccccc1`: the growth inhibition in experiment [1] was 94.2% (active); in experiment [2], 94.8% (active); in experiment [3], 94.8% (active); in experiment [4], 73.2% (active); in experiment [5], 95.5% (active); in experiment [6], 94.8% (active).
As for `C/C=C/c1cc(C)cc(C)c1OC(C)CC` (stereo unspecified), the growth inhibition in experiment [1] is -2.45%; in experiment [2], -9.75%; in experiment [3], 11.4%; in experiment [4], -34.5%; in experiment [5], -17.9%; in experiment [6], 10.1%.
For the compound `O=C(NC1CCCCC1)c1cccnc1`, the growth inhibition in experiment [1] was -11.4%; in experiment [2], -2.2%; in experiment [3], -17.1%; in experiment [4] it was -10.9%; in experiment [5], -14.5%; in experiment [6] it was -13.5%.
In the case of `CCOc1ccc(NC(=O)CC2SC(=Nc3ccc(C)cc3)NC2=O)cc1` (stereo unspecified), the growth inhibition in experiment [1] is -12.7%; in experiment [2] it was -38.5%; in experiment [3], -5.3%; in experiment [4], 4.35%; in experiment [5], -31.9%; in experiment [6], -38%.
Take `CCOC(=O)c1nc2c(Cl)c3ncccc3cc2[nH]c1=O`: the growth inhibition in experiment [1] was 20.6%; in experiment [2] it was 11.1%; in experiment [3], 20.8%; in experiment [4], -9.7%; in experiment [5], 16.1%; in experiment [6], 20.4%.
Regarding `CC(=O)NCCCOc1ccc(N)cc1`, the growth inhibition in experiment [1] was -3.7%; in experiment [2], 4.05%; in experiment [3] it was -0.4%; in experiment [4] it was -27.1%; in experiment [5] it was -2.3%; in experiment [6], -11.9%.
Regarding `CCC(=O)Oc1ccccc1OC`, the growth inhibition is -28.8% in experiment [1]; -7.25% in experiment [2]; -6.05% in experiment [3]; -0.3% in experiment [4]; -31.9% in experiment [5]; -16.9% in experiment [6].
With `CN(C)n1c(O)c(N=O)sc1=S`, the growth inhibition in experiment [1] was -30.9%; in experiment [2], -6.25%; in experiment [3], -7.65%; in experiment [4], -25.7%; in experiment [5] it was -10.1%; in experiment [6] it was 5.55%.
Regarding `CN(C)CCNc1nnc(NCCN(C)C)c2cc3ccccc3cc12`, the growth inhibition was -0.7% in experiment [1]; 27.3% in experiment [2]; -2.45% in experiment [3]; 10.5% in experiment [4]; -1.4% in experiment [5]; 7.45% in experiment [6].
For the compound `S=C(NCCNC(=S)SCc1c(Cl)c(Cl)c(Cl)c(Cl)c1Cl)SCc1c(Cl)c(Cl)c(Cl)c(Cl)c1Cl`, the growth inhibition in experiment [1] is 48.1%; in experiment [2], 14.3%; in experiment [3], 24.6%; in experiment [4], -8.85%; in experiment [5], -0.7%; in experiment [6], 59.8%.
As for `O=C1CC(c2ccccc2)C(c2ccccc2)C1` (stereo unspecified), the growth inhibition in experiment [1] was 6%; in experiment [2], 0.45%; in experiment [3] it was 4.2%; in experiment [4], 4.2%; in experiment [5], -24.1%; in experiment [6], -0.25%.
On to `Cc1cc(=O)[nH]c2ccc(-c3ccc4[nH]c(=O)cc(C)c4c3)cc12`, for which the growth inhibition was 21.4% in experiment [1]; -17.2% in experiment [2]; 31.3% in experiment [3]; 5.15% in experiment [4]; 23.1% in experiment [5]; 18% in experiment [6].
For the compound `COC(=O)c1c(C)cc(OC)c(C/C=C(\C)CCCc2coc(C=C(C)C)c2)c1OC`, the growth inhibition in experiment [1] was 21%; in experiment [2], 6.55%; in experiment [3], 19%; in experiment [4], 11.9%; in experiment [5], 12.4%; in experiment [6], 25%.
For the compound `CN(Cc1ccc(Cl)cc1)C(=O)Nc1ccccc1Cl`, the growth inhibition in experiment [1] is 6.7%; in experiment [2], 14.7%; in experiment [3] it was 43.3%; in experiment [4], 7.35%; in experiment [5] it was 40.2%; in experiment [6] it was 9.95%.
Regarding `OC1c2ccccc2OC2(N3CCCC3)CCCCC12` (stereo unspecified), the growth inhibition in experiment [1] was -5.6%; in experiment [2], -29.9%; in experiment [3], -13.2%; in experiment [4], -15.7%; in experiment [5], -26.4%; in experiment [6] it was 1.2%.
